Shown are actives, neighbours in structure and some others; about 3.6% of the full set was active somewhere.
Sm TGR inh – qHTS Assay for the Inhibitors of Schistosoma Mansoni Peroxiredoxins. purified TGR, DTNB reduction, TNB absorbance 405 nm. AID 485364, 2010. Potency, µM (titrated, usually from 114 µM), actives largely listed as inhibitors. actives 3% (n = 360,000). Schistosoma mansoni thioredoxin glutathione reductase (TGR), Q962Y6; also: nearly all actives have a fitted effect of over 60% in size
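Kinetic colorimetric format: TGR-catalysed, NADPH-driven DTNB reduction monitored via TNB absorbance. Enzyme dispensed at 20 nM; compound exposure 15 min at room temperature before reaction start.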
AmpC inh detg – qHTS Inhibitors of AmpC Beta-Lactamase (assay with detergent) | P00811 | AmpC hydrolysis of nitrocefin, absorbance 480 nm, 0.01% Triton | Potency, µM (titrated, usually from 114 µM), usual class: inhibitors | actives 0.041% (n = 370,000); also: nearly all actives have a fitted effect of over 25% in size
Target sequence (P00811 whole entry, looked up): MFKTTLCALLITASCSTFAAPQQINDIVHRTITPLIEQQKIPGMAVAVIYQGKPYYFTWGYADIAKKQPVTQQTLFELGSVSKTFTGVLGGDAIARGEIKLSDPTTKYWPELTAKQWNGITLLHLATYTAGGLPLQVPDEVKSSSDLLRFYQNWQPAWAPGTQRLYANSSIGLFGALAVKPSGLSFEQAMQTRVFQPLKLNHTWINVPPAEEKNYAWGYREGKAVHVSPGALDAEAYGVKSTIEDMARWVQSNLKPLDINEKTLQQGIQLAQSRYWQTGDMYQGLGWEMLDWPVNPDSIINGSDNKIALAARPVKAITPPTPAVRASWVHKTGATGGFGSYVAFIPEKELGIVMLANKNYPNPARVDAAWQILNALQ
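20 mM phosphate pH 7.0 + 0.01% (detergent screen) or 0.0001% Triton X-100; 5.3 nM AmpC reagent; cpd preinc 15 min RT; nitrocefin (800 uM stock) to start; A480 q20 s × 4 min; Activity was normalised to no-enzyme and no-compound control wells.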
Giardia FBPA inh – qHTS Assay for Inhibitors of Fructose-1,6-bisphosphate Aldolase from Giardia Lamblia; A8B2U2; purified Giardia FBPA; Potency, µM (series often up to 59.6 µM), actives largely listed as inhibitors; actives 0.71% (n = 290,000); also: nearly all actives have a fitted effect of over 55% in size
Target sequence (A8B2U2 whole entry, looked up): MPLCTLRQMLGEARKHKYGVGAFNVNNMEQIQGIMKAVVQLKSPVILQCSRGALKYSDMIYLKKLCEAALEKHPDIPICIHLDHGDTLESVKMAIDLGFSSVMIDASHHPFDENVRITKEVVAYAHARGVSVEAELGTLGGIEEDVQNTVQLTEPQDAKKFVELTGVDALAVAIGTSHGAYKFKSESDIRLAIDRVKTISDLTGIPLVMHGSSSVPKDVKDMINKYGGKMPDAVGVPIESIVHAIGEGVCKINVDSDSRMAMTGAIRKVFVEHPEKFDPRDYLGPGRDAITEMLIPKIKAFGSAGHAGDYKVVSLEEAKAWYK
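Giardia FBPA (40 nM reagent) was preincubated 10 min at RT with compound (up to 57.5 uM final), then substrate plus GAPDH/TPI/NAD/arsenate coupling system with diaphorase/resazurin was added; resorufin fluorescence (525/598 nm) was read after 20 min.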
AmpC no deterg – qHTS Inhibitors of AmpC Beta-Lactamase (assay without detergent). P00811. AmpC nitrocefin hydrolysis, absorbance 480 nm, 0.0001% Triton. Potency, µM (series often up to 57.1 µM), hits mostly inhibitors. actives 0.52% (n = 330,000). AID 485341, 2010; also: nearly all actives have a fitted effect of over 20% in size
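AmpC (5.3 nM in the dispensed reagent) in 20 mM phosphate pH 7.0 with 0.01% (detergent screen) or 0.0001% Triton X-100 was preincubated with compounds for 15 min at room temperature. Nitrocefin was then added from an 800 uM solution, and hydrolysis was followed at 480 nm.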
Each line names hits and unclear results; the compound was inactive in the other large screens. Calls follow the shape of the dose curve; as a rule, active = well fitted curve in the direction sought with a large enough effect; inconclusive = small, poorly fitted or top-dose-only effect, or another doubt; inactive = no such curve, though single readings can be large; an effect the other way counts as inactive or inconclusive.

CN1CCc2c(sc3c2C(=O)NC(c2cccs2)N3)C1 (stereo unspecified)	Giardia FBPA inh inconclusive
O=S(=O)(c1ccc(NC(=S)NC2CC2)cc1)N1CCOCC1	Sm TGR inh 16µM
COc1ccc(C/C(C)=N/NS(=O)(=O)c2ccc(Br)cc2)cc1	Sm TGR inh 22.4µM
Fc1ccc2cnc(-c3ccccc3)c(-c3cccc(C(F)(F)F)c3)c2c1	none (no result: Giardia FBPA inh)
O=C(O)C1=C[C@@H](c2ccc(Br)cc2)C[C@@H](OCc2ccc(CO)cc2)O1	Sm TGR inh 40µM
O=C1C(Cl)=C(NCC2CCCO2)C(=O)N1c1ccccc1 (stereo unspecified)	Sm TGR inh 50µM
Cc1cccc(OCC(=O)Nc2cccc(C(=O)OCc3cc(=O)n4c(C)csc4n3)c2)c1	none (no result: Giardia FBPA inh, AmpC no deterg)
COc1ccc(C(=O)NNC(=O)C2CCCN(C3CC(=O)N(c4ccccc4)C3=O)C2)cc1 (stereo unspecified)	Sm TGR inh 44.7µM
COc1ccc(-c2cnc(C)o2)cc1S(=O)(=O)Nc1ccc(OC(F)(F)F)cc1	none (no result: Giardia FBPA inh, AmpC no deterg)
COC(Cn1c2c(c3cc(C)ccc31)CCCC2NCc1ccccc1)OC (stereo unspecified)	Sm TGR inh 4µM
Fc1cc(F)cc(-c2c(-c3ccccc3)ncc3ccc(F)cc23)c1	Sm TGR inh 44.7µM (no result: Giardia FBPA inh)
COc1ccc(NC(=O)CCN2CCCC(C)C2)cc1 (stereo unspecified)	Sm TGR inh 89µM
C#CCOc1c(Cl)cc(C2C3=C(CCCC3=O)N(CC(=O)O)C3=C2C(=O)CCC3)cc1OC	none
COc1cc(/C=C(\NC(C)=O)C(=O)Nc2cccc(O)c2)ccc1OC(C)=O	Sm TGR inh 50µM
CN1CCc2c(sc3c2C(=O)NC(/C=C\c2ccccc2)N3)C1 (stereo unspecified)	Sm TGR inh 10µM
COc1ccc(S(=O)(=O)N2Cc3ccccc3CC2C(=O)Nc2ccc(O)cc2)cc1OC (stereo unspecified)	AmpC inh detg inconclusive, AmpC no deterg 0.71µM
Cc1ccc2c(c1)c1c(c(=O)n(-c3ccccc3)c(=O)n1CC(=O)c1ccc(F)cc1)n2C	none (no result: Giardia FBPA inh, AmpC no deterg)
CCOc1ccc(-c2cc(NC(=O)c3cccc(Cl)c3)c(C(=O)OC)s2)cc1	none (no result: Giardia FBPA inh, AmpC no deterg)
COc1ccc(-n2c(-c3ccco3)nc3c(cnn3-c3ccccc3Cl)c2=O)cc1	Sm TGR inh inconclusive (no result: Giardia FBPA inh, AmpC no deterg)
CCN(CC)S(=O)(=O)c1cccc(NC(=O)CNc2cccc(S(=O)(=O)N3CCCC3)c2)c1	AmpC no deterg 28µM
Cc1ccc(NC(=S)Nc2ccc(S(=O)(=O)N3CCOCC3)cc2)cc1S(=O)(=O)N1CCOCC1	Sm TGR inh 16µM
N#CC(C#N)=Cc1cc(O)c(O)c(O)c1	Giardia FBPA inh 16µM (no result: Sm TGR inh, AmpC inh detg, AmpC no deterg)
Cc1ccc(NC(=O)c2ccc([N+](=O)[O-])o2)cc1S(=O)(=O)N1CCOCC1	Sm TGR inh 14µM
CCOC(=O)c1cc(OC(=O)c2ccccc2)n(-c2ccccc2)n1	none
Cc1cc(N2C(=O)CC(N3CCN(C(c4ccccc4)c4ccccc4)CC3)C2=O)no1 (stereo unspecified)	Sm TGR inh 44.7µM
COc1ccc([N+](=O)[O-])cc1NC(=O)c1ccc(-n2nc(C)cc2C)cc1	none
CCOC(=O)CNC(=O)c1cc(-c2ccccn2)nc2c(C)c(Cl)ccc12	none
ClC(Cl)(c1nnnn1-c1ccccc1)c1nnnn1-c1ccccc1	Sm TGR inh 20µM, AmpC inh detg inconclusive
CC(Sc1ccsc1[N+](=O)[O-])C(=O)NCc1ccco1 (stereo unspecified)	Sm TGR inh 22.4µM
COc1ccnc(-n2cccc2/C=N/O)c1C#N	none
CC(=O)SC1CC(=O)N(c2c(C)cccc2C)C1=O (stereo unspecified)	Sm TGR inh 14.1µM
Cc1cccc(C)c1OCC(=O)N/N=C/C=C/c1ccco1	Sm TGR inh 16µM
CCOc1ccccc1CN1CCN(Cc2cccc3nonc23)CC1CCO (stereo unspecified)	none
O=C1CCCC(=O)N1c1ccc(O)cc1	none
Cc1ccc(NS(=O)(=O)c2ccc(C(=O)N3CCCC(C(F)(F)F)C3)cc2)cc1 (stereo unspecified)	AmpC inh detg inconclusive, AmpC no deterg 35µM (no result: Giardia FBPA inh)
Cc1c(C(=O)N2CCCCC2)c(S(=O)(=O)N2CCC(C)CC2)c(C)n1C	none
CCOc1ccccc1CN1CCN(Cc2ccc3cccc(OC)c3n2)CC1CCO (stereo unspecified)	Sm TGR inh 25µM
CCN(CC)c1ccc(NC(=O)c2nc3nc(C)cc(C(F)F)n3n2)cc1	AmpC no deterg 3.16µM
Cc1ccc(S(=O)(=O)C2(C(=O)Nc3cccc(F)c3)CC2)cc1	AmpC inh detg inconclusive, AmpC no deterg 2.8µM
CCOC(=O)N1CCC(NC(=O)CS(=O)(=O)Cc2nc(-c3ccccc3C)oc2C)CC1	Sm TGR inh 45µM, AmpC inh detg inconclusive
COc1ccc(C2C3=C(CCCC3=O)N(CC(=O)O)C3=C2C(=O)CCC3)cc1Cl	Sm TGR inh 50µM
Cc1ccc(Nc2cc(C)c(C#N)c3nc4ccccc4n23)cc1Cl	none (no result: Giardia FBPA inh, AmpC no deterg)
CCCCn1c(N)c(N(CCC(C)C)C(=O)COC(=O)/C=C/c2ccc(F)cc2)c(=O)[nH]c1=O	none (no result: Sm TGR inh, AmpC inh detg, Giardia FBPA inh)
COC(=O)c1ccc2c(c1)c(-c1ccccc1)c(-c1ccccc1)n2C	none (no result: Sm TGR inh, AmpC inh detg, Giardia FBPA inh)
CCOC(=O)c1c(C(F)(F)F)cc(-c2ccc(F)cc2)nc1C	none
COc1ccc(NC(=O)Nc2nnc(N3CCCC3)s2)cc1	none (no result: Giardia FBPA inh, AmpC no deterg)
COc1cccc(CN(Cc2ccco2)C(c2ccc(F)cc2)c2nnnn2C(C)(C)C)c1 (stereo unspecified)	Sm TGR inh 50µM
O=C(COc1ccccc1)Nc1cccc(-c2ccc(N3CCOCC3)nn2)c1	AmpC no deterg inconclusive (no result: Giardia FBPA inh)
Cc1ccc(OCCNC(=O)CNC(=O)c2ccc(Cl)c([N+](=O)[O-])c2)cc1	none (no result: Sm TGR inh, AmpC inh detg, Giardia FBPA inh)
Cc1[nH]c(=O)[nH]c1C(=O)CCCCC(=O)OCC(=O)Nc1ccccn1	none
O=C(CC1CCCCC1)c1c(O)c2ccccc2oc1=O	Sm TGR inh 50.1µM
CC(C)(C)c1ccc(C(=O)N/C(=C\c2ccco2)C(=O)Nc2ccccc2C(=O)O)cc1	Sm TGR inh 39.8µM
COCCCNC(=O)C(=O)NCCCOC(C)C	AmpC no deterg 0.28µM
O=C(Nc1ccccc1C(=O)O)c1cc(S(=O)(=O)N2CCOCC2)c(Br)s1	none
CCSC1(SCC)N=C(N)C2(C#N)C(c3ccc(OC)c(OC)c3OC)C12C#N (stereo unspecified)	Sm TGR inh 14.1µM
Cc1cc(CNC(=S)Nc2ccc(Br)cc2Cl)nn1C	Sm TGR inh 7.9µM
Cc1ccc(-c2ccc(C(=O)NCCCNC(=O)c3cnccn3)o2)cc1Cl	Sm TGR inh 31.6µM
CC(/C=C/C(=O)NO)=C\[C@@H](C)C(=O)c1ccc(N(C)C)cc1	none (no result: Sm TGR inh, AmpC inh detg, AmpC no deterg)
Cc1ccc(OCc2ccccc2C)c([N+](=O)[O-])n1	none
CCCCn1c(SCC(=O)NCc2ccco2)nnc1-c1ccoc1C	Sm TGR inh 28.2µM, AmpC inh detg inconclusive
CCOP(=O)(OCC)/C(C#N)=C/c1ccoc1	Sm TGR inh 45µM

Screens (PubChem BioAssay)
